PubChem BioAssay AID493222 (Johns Hopkins Ion Channel Center, 2011)
About 95 (4%) of roughly 2,400 compounds were called active.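 How the source made its calls: active means mean of duplicate membrane potential ratios lying over 3 SD above or below the buffer control mean, so actives fall on both sides; inactive means the rest.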 Not all results are given here.

Test: membrane potential effects in parental HEK293, counter-screen for CHT inhibitor project, cell-based, membrane potential dye (AID 493222);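 further: parental cells lack the transporter so any hit is non-specific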;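 on membrane potential ratio readout (active if shifted either direction beyond buffer ±3SD; no single direction): ratio is peak minus trough fluorescence over baseline after EC90 choline challenge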
Details: choline response, at 10 µM; active = decrease or increase beyond buffer ±3SD

Structure (SMILES) | membrane potential ratio readout (active if shifted either direction beyond buffer ±3SD; no single direction)
C=CCn1c(SCc2ccc(C(=O)NCCO)cc2)nc2ccccc2c1=O | inactive
CCC(C(=O)N1CCOCC1)n1c(C(=O)OC)cc2occc21 (centres undefined) | inactive
CC(C)(C)c1ccc(C(=O)CSc2ncn[nH]2)cc1 | inactive
Cc1cc(NS(=O)(=O)c2ccc(NC(=O)C(C)Oc3cccc(C)c3C)cc2)nc(C)n1 (centres undefined) | inactive
CC1CCN(CCCNC(=O)CN2C(=O)CSc3ccc(S(=O)(=O)N4CCCCC4)cc32)CC1 | inactive
CCOC(=O)C1(CCOC)CCN(Cc2ccc(C(=O)OC)cc2)CC1 | inactive
COc1ccc(C(=O)NNC(=S)NC(=O)c2ccccc2)cc1 | inactive
C/C(=N\NC(N)=S)c1cccnc1 | inactive
CC1CCN(C(=O)CN(c2ccc(Oc3ccccc3)cc2)S(C)(=O)=O)CC1 | inactive
Cc1ccc(C(=O)N/C(=C/C=C/c2ccccc2)C(=O)NCc2ccco2)cc1 | inactive
O=C(O)CC1=C(Nc2ccccc2)C(=O)N(c2ccccc2)C1c1ccc(Cl)cc1 (centres undefined) | inactive
COc1ccc(C(=O)NC(=S)NNC(=O)CCc2ccccc2)cc1 | inactive
COC(=O)C(C(=O)Nc1cccc(Cl)c1C)C1CCCC1 (centres undefined) | inactive
O=C(OCC(=O)c1c[nH]c2ccccc12)c1cccc(O)c1 | inactive
O=C(Cn1ncc2c3ccccc3n(Cc3ccccc3)c2c1=O)NCCCN1CCOCC1 | inactive
CCNC(=O)CC1C(=O)N(c2ccc(F)cc2)C(=O)N1CCc1sccc1C (centres undefined) | inactive
CCCn1c2ccccc2c2cnn(CC(=O)NCCCN3CCCCC3CC)c(=O)c21 (centres undefined) | inactive
Oc1c(Cl)cc(Cl)c(Cl)c1Cc1c(O)c(Cl)cc(Cl)c1Cl | inactive
CC(=O)N1CCN(S(=O)(=O)c2cccc(C(=O)NC3CCC(C)CC3)c2)CC1 (centres undefined) | inactive
Cc1cccc(N(C)C(=O)CN2C(=O)COc3ccc(S(=O)(=O)N4CCCCCC4)cc32)c1 | -12.1 (active)
O=C(Nc1nonc1-c1ccc(Cl)cc1)c1ccco1 | inactive
O=C(Nc1ccccc1C(=O)NCCCn1ccnc1)c1ccc(Cl)cc1Cl | inactive
CN(CCC#N)c1ncnc2scc(-c3ccccc3)c12 | inactive
CC(=O)c1ccc(Oc2cc(C)nc(-n3nc(C)cc3C)n2)cc1 | inactive
CCS(=O)(=O)C1=NSC2=NC(=O)/C(=C\c3ccc(OS(=O)(=O)c4ccccc4)cc3)C(=N)N21 | inactive

Structure (SMILES) | membrane potential ratio readout (active if shifted either direction beyond buffer ±3SD; no single direction)
O=C(/C=C/c1cn(-c2ccccc2)nc1-c1ccc2c(c1)OCCO2)NCCCN1CCOCC1 | inactive
CCc1ccccc1N1CN(Cc2ccco2)CNC1=S | inactive
CCn1c(SCCC(C)C)nnc1-c1c[nH]c2ccccc12 | inactive
COc1cccc(-c2nn(-c3ccccc3)cc2/C=C(\C#N)C(=O)NCCCn2ccnc2)c1 | inactive
CCc1ccc2c(c1)C1(NN=C(c3ccccc3)S1)C(=O)N2 (centres undefined) | inactive
CCN(Cc1ccccc1)S(=O)(=O)c1cc(C(=O)O)ccc1OC | inactive
CNCC(O)c1ccc(O)c(O)c1 (centres undefined) | inactive
O=S(=O)(Nc1ccc(Cl)cn1)c1cnc(Cl)c(Br)c1 | inactive
Cn1c2ccccc2c(=O)c2c(O)cccc21 | inactive
O=C1/C(=C/c2ccc(F)cc2)SC(=S)N1NS(=O)(=O)c1ccccc1 | inactive
COc1ccc(-n2nnnc2CNC(=O)c2ccc3ccccc3c2)cc1 | inactive
CN(C)c1ccc(Nc2c3c4c(cccc4n(C)c2=O)C(=O)c2ccccc2-3)cc1 | inactive
COc1ccc(N2C(=O)CNC2=S)cc1 | inactive
O=C(O)c1ccc(/C=C2\SC(=S)N(NC(=O)c3ccc(Br)cc3)C2=O)cc1 | inactive
Cc1ccc(C(=O)NC2CCCC(C)C2C)cc1S(=O)(=O)N1CCCCC1 (centres undefined) | inactive
CCCCn1c(SCC(=O)NCC2CCCO2)nc2ccc(N3CCOCC3)cc2c1=O (centres undefined) | inactive
CCCCCn1c(=O)c(C(=O)OCC)c(Cl)c2ccccc21 | inactive
CN(Cc1ccccc1)CC(O)COc1ccc(CNCc2cc3ccccc3s2)cc1 (centres undefined) | inactive
Cc1ccc(S(=O)(=O)/N=C(/NC(=S)Nc2c(C)n(C)n(-c3ccccc3)c2=O)c2ccccc2)cc1 | inactive
CCN(CC(=O)NCc1ccc(Cl)cc1)C(=O)CSc1ccccc1 | inactive
O=C(Nc1ccn(Cc2ccccc2)n1)c1n[nH]c([N+](=O)[O-])c1Cl | inactive
Cc1oc2c(F)c(F)c(F)c(F)c2c1S(=O)(=O)Nc1cccc(C(F)(F)F)c1 | inactive
CC1CCCC(NC(=O)c2cccc(N3CCCC3=O)c2)C1C (centres undefined) | inactive
O=C(c1c(F)cccc1Cl)N1CCN(S(=O)(=O)c2ccc3c(c2)OCCCO3)CC1 | inactive
CCC(Oc1ccccc1C)C(=O)Nc1ccc(S(=O)(=O)Nc2cc(C)on2)cc1 (centres undefined) | inactive

Structure (SMILES) | membrane potential ratio readout (active if shifted either direction beyond buffer ±3SD; no single direction)
Cc1c(C(=O)OC(C)C)sc(NC(=O)c2cccnc2)c1C#N | inactive
O=C(c1cccs1)C1C(c2ccc(Br)cc2)NC(=S)NC1(O)C(F)(F)F (centres undefined) | inactive
CCN(CC)CCC(c1ccc2c(c1)OCO2)c1c(OC)cc(OC)c2c(-c3ccccc3)cc(=O)oc12 (centres undefined) | inactive
CCOCCCN(C)C1CCN(C(=O)c2oc3ccccc3c2NC(=O)COc2cccc(C)c2)CC1 | 3.33 (active)
CCCCCn1c(=O)[nH]c2cc(C(=O)NCCCN3CCCCC3C)ccc2c1=O (centres undefined) | inactive
CC(NC(=O)c1ccc(N2CCNCC2)c([N+](=O)[O-])c1)C12CC3CC(CC(C3)C1)C2 (centres undefined) | inactive
O=S(=O)(c1cccc(-c2nnc(SC(F)F)n2-c2ccccc2)c1)N1CCCCC1 | inactive
CC(C)n1c(=S)[nH]c2cc(C(F)(F)F)ccc21 | inactive
Cc1cccnc1NC(=O)c1cccc(S(=O)(=O)N2CCN(c3ccc(F)cc3)CC2)c1 | inactive
CC(C)(C)NC(=O)NC(=O)CN1CCC(Cc2ccccc2)CC1 | inactive
CC(C)(C)C(=O)/C(C#N)=C/c1ccc(O)cc1 | inactive
CCN(CC)Cc1c(C(=O)N/N=C/c2cccc(OCc3ccc(F)cc3)c2)nnn1-c1nonc1N | inactive
COc1ccc(S(=O)(=O)N2CCN(C(=O)NC3CCCCC3)CC2)cc1 | inactive
O=c1c2ccccc2nnn1CSc1nc2sc3c(c2c(=O)n1CC1CCCO1)CCC3 (centres undefined) | inactive
CCOc1ccc(/C=C2\SC(=S)N(NC(=O)c3ccncc3)C2=O)cc1OC | inactive
CCc1nc(C)cn1S(=O)(=O)c1cc([N+](=O)[O-])ccc1Cl | 2.6 (active)
Cc1ccc(CS(=O)(=O)c2ncc(Cl)c(C(=O)Nc3nnc(C)s3)n2)cc1 | inactive
COc1ccc(/C=C2/SC(=O)N(CCCCCC(=O)Nc3ccccc3C(=O)O)C2=S)cc1 | inactive
Cc1oc2cc([N+](=O)[O-])c(O)c([N+](=O)[O-])c2c1C(=O)c1ccc(Br)cc1 | 2.79 (active)
Cc1ccc(NNC(=O)c2cccs2)cc1Cl | inactive
O=[N+]([O-])c1ccccc1Nc1ccc(O)cc1 | 2.4 (active)
COc1ccc(OCC(=O)OCCN(C)C)cc1 | inactive
CCC(=O)Nc1nnc(S(=O)(=O)N(CC(C)C)c2ccccc2)s1 | inactive
OC1CN=C2Sc3ccccc3N2C1 (centres undefined) | inactive
CCCCOc1ccc(Cl)cc1CSc1nncn1N | inactive

Structure (SMILES) | membrane potential ratio readout (active if shifted either direction beyond buffer ±3SD; no single direction)
O=C(CCCN1C(=O)CSc2ncccc21)N1CCN(c2cccc(C(F)(F)F)c2)CC1 | inactive
O=C(O/N=C(/c1ccccc1)c1ccncc1)c1ccccc1[N+](=O)[O-] | inactive
N#Cc1ccc(C(=O)Nc2cccc3cccnc23)c(F)c1 | inactive
CCc1cc2c(N3CCN(c4nnc(CC)s4)CC3)ncnc2s1 | inactive
O=C1c2cccc3cccc(c23)C(=O)N1CCCCCc1n[nH]c(=S)o1 | inactive
Cc1cccc(C)c1NC(=O)c1ccc(CN2CCc3ccccc3C2)cc1 | inactive
COc1ccc(NC(=O)c2sc(N)nc2-c2ccccc2)cc1 | inactive
O=C(NCCc1ccc2c(c1)OCCO2)c1cc2ccccc2o1 | inactive
COc1ccc(C(=O)NC(C)c2nccs2)cc1OC1CCN(C(C)C)CC1 (centres undefined) | inactive
COc1ccc(C(=O)NC(Cc2ccc(OC(=O)c3ccc(OC)cc3)cc2)C(=O)O)cc1 (centres undefined) | inactive
CCOC(=O)N1CCN(C(=O)c2ccc(CN(c3ccc(C)c(C)c3)S(C)(=O)=O)cc2)CC1 | inactive
Cc1[nH]c2ccccc2c1C(=O)CN1CCCC(C)C1 (centres undefined) | inactive
O=C(O)c1ccc(N/N=C/c2cn(-c3ccccc3)nc2-c2cccs2)cc1 | inactive
CC(Oc1ccc2ccccc2c1)C(=O)NNC(=S)NC(=O)c1ccco1 (centres undefined) | inactive
CC(=O)OCCOCn1cnn2c(=O)c(Br)c(C)nc12 | inactive
COc1cc2ccccc2cc1C(=O)Nc1ccc(S(=O)(=O)Nc2cc(C)on2)cc1 | inactive
Cc1nn(CC(=O)NCC2CCCO2)c(=O)c2cc3ccccc3n12 (centres undefined) | inactive
FC(F)(F)c1cccc(NC(=S)Nc2cccc(Cl)c2)c1 | inactive
O=C(Nc1ccc(F)c(Cl)c1)C1CCN(S(=O)(=O)c2cccnc2)CC1 | inactive
COc1ccc(Cn2c(=O)sc3ccccc32)cc1OC | -8.59 (active)
COC(=O)c1ccccc1NC(=O)Cn1nc(C(F)(F)F)c2c1CCC2 | inactive
Cc1ccccc1-n1c(C)cc(/C=N/NC(=O)c2ccc(CN3CCOCC3)cc2)c1C | inactive
Cc1ccc(SC(CC(=O)c2ccc(C(C)(C)C)cc2)C(=O)O)cc1 (centres undefined) | inactive
Cc1cc(OC(C)C(=O)Nc2ccc(S(=O)(=O)Nc3onc(C)c3C)cc2)cc(C)c1Cl (centres undefined) | inactive
COCCNc1nc(-n2nc(C)cc2C)nc2sc3c(c12)CCCC3 | inactive

Structure (SMILES) | membrane potential ratio readout (active if shifted either direction beyond buffer ±3SD; no single direction)
Cc1ccc2c(C)c(C(=O)N3CCC(N4CCC(C(=O)NC5CC5)CC4)CC3)oc2c1 | inactive
Cc1cccc(-c2nc3ccc(C(=O)NCCN4CCN(C)CC4)cc3nc2-c2cccc(C)c2)c1 | inactive
O=C(NCCCn1ccnc1)C(=O)c1cn(CC(=O)N2CCCCCC2)c2ccccc12 | inactive
CC(C)CCn1c(CN(C)Cc2ccccc2)nc2c1c(=O)n(C)c(=O)n2C | inactive
COc1ccc2c(c1)OC(O)(C(F)(F)C(F)F)CC2=O (centres undefined) | inactive
C/C(=N\Nc1nc2ccccc2[nH]1)c1cccs1 | inactive
C/C(=N/NC(=O)c1cc(Cl)ccc1O)C12CC3CC(CC(C3)C1)C2 | inactive
CC1CN(S(=O)(=O)c2ccc(C(=O)NN3CCN(C)CC3)cc2)CC(C)O1 (centres undefined) | inactive
COC(=O)CN1C(C)=Nc2ccc(Br)cc2C1c1ccccc1 (centres undefined) | inactive
CCC(C)c1ccc(NC(=S)NCc2ccccn2)cc1 (centres undefined) | inactive
Nc1cc(N2CCCCCC2)c2nonc2c1[N+](=O)[O-] | inactive
CCOC(=O)N1CCN(C(=O)C2CCN(c3ncnc4c3sc3cccc(F)c34)CC2)CC1 | inactive
COc1nc(OC)nc(N(C)CCO)n1 | inactive
O=C(C1CCN(S(=O)(=O)c2ccc(Br)s2)CC1)N1CCN(c2ccccc2)CC1 | inactive
CC1(C)SC2C(NC(=O)COc3ccccc3)C(=O)N2C1C(=O)O (centres undefined) | inactive
COc1ccc(C(CNC(=O)c2cccc(NS(=O)(=O)c3ccc(C)c(F)c3)c2)N2CCCC2)cc1 (centres undefined) | inactive
O=C(Cn1nc(C(F)(F)F)c2c1CCC2)NCc1ccc(F)cc1 | inactive
C/C(=N\N=C(N)N)c1ccc(Cl)cc1 | inactive
CCOc1ccccc1Nc1ccc2nonc2c1[N+](=O)[O-] | inactive
Cc1ccc2nc(Nc3ccccc3)cc(C)c2c1 | inactive
CC(=O)Nc1nc2c(s1)C(=O)NCC(C)(C)C2 | inactive
O=S(=O)(Cc1cc(Cl)nc(-c2cccnc2)n1)c1ccccc1 | inactive
CC(C(=O)NC1CCS(=O)(=O)C1)N1C(=O)/C(=C/c2ccc(Cl)cc2)SC1=S (centres undefined) | inactive
Cc1ccccc1-n1nnc2c(=O)oc3ccccc3c21 | inactive
